Measured values taken from PubChem BioAssay (NCATS).
Inconclusive results are not listed. Unmarked numbers belong to inactive results. Calls of active or inactive are those of the source. Calls come from the whole dose curve; as a rule, active = well fitted curve in the direction sought with a large enough effect; inconclusive = small, poorly fitted or top-dose-only effect, or another doubt; inactive = no such curve, though single readings can be large; an effect the other way counts as inactive or inconclusive. Residues, ends and D or L forms follow the SMILES beside them. *: point of attachment. Cbz = O=C(OCc1ccccc1)*

Assay: Counterscreen qHTS for small molecule stabilizers of the endoplasmic reticulum resident proteome: GLuc-NoTag assay (AID 1508627);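 note: SH-SY5Y cells given compound then 100 nM thapsigargin to empty ER calcium; 0% = thapsigargin alone and -100% = DMSO vehicle control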
Details: Gaussia luciferase NoTag secretion counterscreen, luminescence, thapsigargin 100 nM for final 4 h; series mostly up to 76.4 µM; activity change, negative = inhibition: at the top concentration
Method in brief: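 Luminescence of Gaussia luciferase secreted into the medium (coelenterazine, 0.07x final, unlysed cells) was the read-out. Human SH-SY5Y neuroblastoma cells constitutively secreting untagged GLuc received compound for 19 h, then 100 nM thapsigargin for 4 h.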

Structure (SMILES) | activity change, negative = inhibition | Potency
O=C(O)CCC(=O)N1CCCC1C(=O)O (configuration not stated) | 8.09% | –
Cc1nc(N=Nc2ccc(S(=O)(=O)O)cc2S(=O)(=O)O)c(COP(=O)(O)O)c(C=O)c1O | -12.9% | –
N#Cc1cc([N+](=O)[O-])c2sc(C(N)=O)[n+]([O-])c2c1 | 9.63% | –
Nc1ccc(-c2ccc3ccccc3n2)cc1 | -4.66% | –
NC(=Nc1ccccc1)NC(=O)c1nc(Cl)c(N)nc1N | 14.4% [at 38.7 µM] | –
NC(N)=NC(N)=Nc1ccccc1 | -12.8% | –
O=S(=O)(c1cccc2c(Cl)cccc12)N1CCCNCC1 | – | inactive
CCCCCCCCCCCCCCC[C@H](O)[C@H](N)CO | 1.34% | –
CN1C2CCC1CC(OC(c1ccccc1)c1ccccc1)C2 (configuration not stated) | -21.5% | –
C[C@]12C=CC(=O)C=C1CC[C@@H]1C2=CC[C@]2(C)[C@@H](C(=O)CN3CCN(c4cc(N5CCCC5)nc(N5CCCC5)n4)CC3)CC[C@@H]12 | 3.56% | –

Assay: Confirmatory qHTS for small molecule stabilizers of the endoplasmic reticulum resident proteome: Secreted ER Calcium Modulated Protein (SERCaMP) assay (AID 1508628); note: nearly all actives have a fitted effect of over 40% in size; note: potency is the fitted concentration of half-maximal effect;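 for activity change, negative = decrease: SH-SY5Y cells given compound 16 h then thapsigargin 100 nM for 4 h; % is set by controls: 0 for no effect and ±100 for the full control effect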
Details: SERCaMP secreted luciferase ER calcium/proteostasis reporter; series mostly up to 76.3 µM; activity change, negative = decrease: at the top concentration
Method in brief: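 We seeded SH-SY5Y-GLuc-SERCaMP cells, added compounds (three concentrations in the primary run, eleven up to 76.6 uM in confirmation), incubated 16 h, depleted ER calcium with thapsigargin, and read luciferase 4 h later.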

Structure (SMILES) | activity change, negative = decrease | Potency
O=C(O)CCC(=O)N1CCCC1C(=O)O (configuration not stated) | 10.8% | –
Cc1nc(N=Nc2ccc(S(=O)(=O)O)cc2S(=O)(=O)O)c(COP(=O)(O)O)c(C=O)c1O | 20.7% | –
N#Cc1cc([N+](=O)[O-])c2sc(C(N)=O)[n+]([O-])c2c1 | 8.57% | –
CN1CCc2cc(Cl)c(O)cc2[C@@H](c2ccccc2)C1 | -22.9% | –
NC(=Nc1ccccc1)NC(=O)c1nc(Cl)c(N)nc1N | 7.92% [at 38.8 µM] | –
NC(N)=NC(N)=Nc1ccccc1 | -23.9% | –
Cc1ccccc1/C=C/C1=NCCN1 | – | 11.2 µM (active)
CCCCOC(=O)NS(=O)(=O)c1sc(CC(C)C)cc1-c1ccc(Cn2c(CC)nc3c(C)cc(C)nc32)cc1 | – | 15.8 µM (active)
O=S(=O)(c1cccc2c(Cl)cccc12)N1CCCNCC1 | -23.4% | –
CCCCCCCCCCCCCCC[C@H](O)[C@H](N)CO | 259% | –
O=c1cc(O)cc(/C=C/c2ccc(O)c(O)c2)o1 | – | 20 µM (active)

Assay: Cell Viability qHTS for small molecule stabilizers of the endoplasmic reticulum resident proteome (AID 1508629);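 note: compound exposure about 46 h in total before the viability read; % is set by controls: 0 for no effect and ±100 for the full control effect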
Details: cell viability counter-screen, 100 nM thapsigargin for final 4 h
Excerpt: Assay Provider: Brandon K. Harvey Ph.D.
National Institute on Drug Abuse, National Institutes of Health, Baltimore, MD
Endoplasmic reticulum (ER) dysregulation is associated with human pathologies including neurodegenerative, cardiovascular, muscular, and diabetic conditions. Maintenance of ER calcium is critical for functions of the ER and its depletion can lead to loss of ER resident proteins, in a process termed exodosis. Therapeutic compounds capable of attenuating the redistribution of ER proteins under pathological conditions may slow or stop disease progression. To identify such compounds, we performed a quantitative high-throughput screen (qHTS) using the SERCaMP assay, which monitors secretion of ER resident proteins triggered by calcium depletion.
SERCaMP was initially developed as a reporter of ER calcium homeostasis using a Gaussia luciferase with a modified signal peptide and carboxy-terminus (GLuc-SERCaMP), modifications that confer secretion of the reporter in response to ER calcium depletion (Henderson et al., 2014). The assay was used to screen 9,501 compounds, including a collection of drugs approved by the FDA (US), EMA (EU), NHI (Japan), and HC (Canada) regulatory agencies (Huang et al., 2011). Since the SERCaMP reporter reflects the exodosis phenomenon (Trychta et al., 2018a), compounds identified in the screen have the potential to prevent exodosis by different mechanisms such as stabilizing ER calcium or augmenting ERS retrieval.
1. Henderson, M.J., Wires, E.S., Trychta, K.A., Richie, C.T., and Harvey, B.K. (2014). SERCaMP: a carboxy-terminal protein modification that enables monitoring of ER calcium homeostasis. Mol Biol Cell 25, 2828-2839.
2. Huang, R., Southall, N., Wang, Y., Yasgar, A., Shinn, P., Jadhav, A., Nguyen, D.T., and Austin, C.P. (2011). The NCGC pharmaceutical collection: a comprehensive resource of clinically approved drugs enabling repurposing and chemical genomics. Sci Transl Med 3, 80ps16.
3. Trychta, K.A., Back, S., Henderson, M.J., and Harvey, B.K. (2018a). KDEL Receptors Are Differentially Regulated to Maintain the ER Proteome under Calcium Deficiency. Cell Rep 25, 1829-1840 e1826.
SEQUENCE No. (1, 2, 3, etc.); […] (e.g., Cells, Incubation, Reagent, etc.); VALUE and DESCRIPTION.
1; Reagent; 5 uL; 1000 SH-SY5Y cells per wells
3; Compound; 23 nL; Control inhibitor / compound library
5; Reagent; 100 nM; Thapsigargin
7; Reagent; 5 uL; CellTiter-Glo (Promega)
8; Time; 10 min; room temperature
9; Detection; Luminescence; ViewLux imaging system
NOTES (numbers refer to sequence above)
1; SH-SY5Y human neuroblastoma cells stably expressing GLuc-SERCaMP (SH-SY5Y-GLuc-ASARTDL) cells were seeded in 1,536 well white tissue culture treated plates (Corning, Cat# 7464) in DMEM-high glucose-sodium pyruvate (ThermoFisher Scientific, Cat #10569) supplemented with 10% bovine growth serum (Hyclone), 10 U/ml penicillin (Gibco), 10 ug/ml streptomycin (Gibco), and 20 mM HEPES.
2; Assay plates were incubated for 5 hr at 37C in a humidified incubator containing 5% CO2.
3; qHTS libraries (23 nl, final concentrations of 1.53 uM, 7.67 uM, 38.3 uM) or controls (neutral control: DMSO, positive control: dantrolene) were added using a Kalypsis pin-tool Robotic System equipped with 1536 pinheads.
4; Cells were then incubated for 42 hours at 37C, 5% CO2.
5; Thapsigargin was added at 100 nM to deplete ER calcium stores.
6; Cells were incubated for 4 hr (37C, 5% CO2).
7; Cell viability was measured using the CellTiter-Glo Luminescent Cell Viability Assay (Promega). Briefly, an equal volume of reagent was added to each well. Plates were rotated for 2 min.
8; Assay plates were incubated for 10 min at room temperature.
9; Luminescence was measured using a ViewLux CCD imaging system (Perkin Elmer) equipped with clear filters.

Structure (SMILES) | max response [%]
CN1CCCC1CCOC(C)(c1ccccc1)c1ccc(Cl)cc1 (configuration not stated) | 8.32
Nc1ccc(-c2ccc3ccccc3n2)cc1 | -7.29
COc1cc(/C=C(\C#N)C(=O)c2ccc(O)c(O)c2)cc(I)c1O | 17.8
CCCCCCCCCCCCCCC[C@H](O)[C@H](N)CO | -0.696

Assay: Primary qHTS for small molecule stabilizers of the endoplasmic reticulum resident proteome: Secreted ER Calcium Modulated Protein (SERCaMP) assay (AID 1508630); note: % is set by controls: 0 for no effect and ±100 for the full control effect
Details: SH-SY5Y GLuc-SERCaMP (Gaussia luciferase released on ER calcium loss) secretion, thapsigargin, luminescence; series mostly up to 38.4 µM; activity change, negative = inhibition: at the top concentration
Method in brief: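 GLuc-SERCaMP-expressing SH-SY5Y cells, pretreated 16 h with compound, are challenged with thapsigargin to empty ER calcium stores; after 4 h, coelenterazine is added directly to the medium and luminescence is imaged.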

Structure (SMILES) | Potency | activity change, negative = inhibition [%]
CC(C)[C@H](NC(=O)OCc1ccccc1)C(=O)N[C@H](C=O)Cc1ccccc1 (Cbz-Val-Phe-aldehyde) | inactive | –
Nc1ncnc2c1c(-c1ccc(Oc3ccccc3)cc1)cn2C1CCCC1 | – | -19.9
Cc1nc(N=Nc2ccc(S(=O)(=O)O)cc2S(=O)(=O)O)c(COP(=O)(O)O)c(C=O)c1O | inactive | –
Nc1nc2c(cnn2CCc2ccccc2)c2nc(-c3ccco3)nn12 | inactive | –
CN1CCc2cc(Cl)c(O)cc2[C@@H](c2ccccc2)C1 | inactive | –
COC(=O)[C@H](NC(=O)c1cc(-c2ccccc2)nc2ccccc12)c1ccccc1 | inactive | –
CCCCCCCCCCC(C)(C)C(=O)Nc1c(OC)cc(OC)cc1OC | inactive | –
